Rows were chosen to be rich in hits. Some 5.1% of all compounds tested hit in one or more screens of this group.
Pol III holo inh = inhibitors of bacterial DNA polymerase III holoenzyme | reconstituted DNA polymerase III holoenzyme replication, biochemical | Potency, µM (titrated, usually from 57.1 µM) | hit rate 0.25% among 71,000
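Reconstituted *E. coli* holoenzyme (0.35 nM Pol III, 1 nM beta, 154 nM SSB, 2 nM primase) was preincubated with compound for 15 min at RT. Synthesis on 1.4 nM ssM13Gori ran 35 min, then was stopped with PicoGreen/EDTA and read as dsDNA fluorescence.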
HEK293 cAMP cs = parental HEK293 cAMP activation (counter-screen) | parental HEK293 CNG cAMP sensor, membrane potential fluorescence | Potency, µM (titrated, usually from 57.1 µM), most hits filed as activators | hit rate 2.5% among 73,000; note: nearly all actives have a fitted effect of over 55% in size
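Counterscreen for endogenous-receptor signalling: CNG-channel HEK 293 cells report cAMP rise by membrane depolarization. After 60 min dye equilibration with 100 uM RO 20-1724, compounds incubated 30 min before bottom-read fluorescence at 590 nm.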
Tau filament bind = binds recombinant human tau filaments; P10636; recombinant tau filaments, thioflavin S fluorescence, 15 h; filaments grown with octadecylsulfate alongside compound; Potency, µM (doses to about 57.1 µM); hit rate 2% among 71,000;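 note: actives lower thioflavin S fluorescence by blocking filaments or displacing dye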
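Assay mix: 1 uM His-tagged tau, 30 uM sodium octadecylsulfate, thioflavine S dye in HEPES/NaCl/DTT buffer. Compound is added prior to the inducer. Fluorescence after 15 h at 37 C.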
Hsp90 Hop PPI = changes Hsp90-Hop TPR2A binding signal, up or down. Potency, µM (series often up to 57 µM). hit rate 0.44% among 71,000. AlphaScreen TPR2A-His6 binding biotin-Hsp90 C-terminal peptide; active = well fitted curve in either direction with a large enough effect; inconclusive = small, poorly fitted or top-dose-only effect, or another doubt
TSHR ag = TSH receptor (human) agonism | Potency, µM (titrated, usually from 57.1 µM), actives largely listed as activators | hit rate 0.48% among 73,000 | HEK293-CNG-TSHR cells (CNG channel as cAMP sensor), membrane potential dye, cAMP | P16473; active = well fitted activation curve with a large enough effect in the main read-out, with a control signal flat, not every such curve was filed as active; inconclusive = small, poorly fitted or top-dose-only effect, or a change in a side signal; inactive = no such curve, though single readings can be large or run the other way; reference of the percent scale not stated here;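 note: the control signal comes from parental cells without the receptor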
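cAMP rise detected as CNG-channel membrane depolarization by fluorescent dye (emission 590 nm), 30 min after compound, following 60 min dye loading containing 100 uM RO 20-1724 at room temperature. Cells: TSHR/CNG HEK 293, with parental CNG HEK 293 as control.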
Tau ThS bind = compounds binding human tau filaments, displacing Thioflavin S. AID 911. shares compounds with Tau filament bind. recombinant tau filaments, Thioflavin S fluorescence displacement. Potency, µM. hit rate 40% among 60; calls by dose curve
aSyn ThS displ = compounds binding human alpha-synuclein fibrils, displacing Thioflavin S. recombinant alpha-synuclein fibrils, ThS fluorescence displacement. hit rate 40% among 60. Potency, µM. shares compounds with Tau filament bind; calls by dose curve
Abeta ThS bind = compounds binding human beta amyloid fibrils, displacing Thioflavin S; hit rate 50% among 60; Potency, µM; shares compounds with Tau filament bind; Abeta1-42 fibrillization, thioflavin S fluorescence, overnight 37 C; calls by dose curve
Target sequence (P05067 whole entry, looked up): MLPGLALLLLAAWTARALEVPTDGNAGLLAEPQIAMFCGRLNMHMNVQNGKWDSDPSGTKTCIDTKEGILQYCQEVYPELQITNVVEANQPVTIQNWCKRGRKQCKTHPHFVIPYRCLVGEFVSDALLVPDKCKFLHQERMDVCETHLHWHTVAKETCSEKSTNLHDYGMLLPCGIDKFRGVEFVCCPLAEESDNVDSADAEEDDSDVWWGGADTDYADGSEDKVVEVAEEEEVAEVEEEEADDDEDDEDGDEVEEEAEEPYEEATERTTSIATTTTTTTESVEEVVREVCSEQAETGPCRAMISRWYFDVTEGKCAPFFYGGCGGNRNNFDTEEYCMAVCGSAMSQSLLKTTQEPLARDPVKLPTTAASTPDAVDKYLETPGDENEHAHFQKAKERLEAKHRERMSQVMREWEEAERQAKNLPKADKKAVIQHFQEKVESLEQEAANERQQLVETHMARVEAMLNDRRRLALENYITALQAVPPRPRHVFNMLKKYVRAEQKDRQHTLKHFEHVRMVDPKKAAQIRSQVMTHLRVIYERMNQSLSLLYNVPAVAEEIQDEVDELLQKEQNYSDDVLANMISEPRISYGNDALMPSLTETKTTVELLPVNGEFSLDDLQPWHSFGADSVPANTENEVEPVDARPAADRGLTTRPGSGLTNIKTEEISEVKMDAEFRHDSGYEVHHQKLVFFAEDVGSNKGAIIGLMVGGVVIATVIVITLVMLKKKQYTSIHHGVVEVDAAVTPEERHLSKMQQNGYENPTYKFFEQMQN
HEK293 cAMP cnt = raises cAMP in parental HEK293 cells lacking TSH receptor. shares compounds with TSHR ag. parental HEK293 CNG biosensor, cAMP membrane potential fluorescence. activity change, negative = inhibition, % at 32.9 µM. 150 tested, under 10 active. AID 953
Each line names hits and unclear results; the compound was inactive in the other large screens (follow-up assays come after a bar, where shown). Unless noted, calls come from the whole dose curve; as a rule, active = well fitted curve in the direction sought with a large enough effect; inconclusive = small, poorly fitted or top-dose-only effect, or another doubt; inactive = no such curve, though single readings can be large; an effect the other way counts as inactive or inconclusive.

CC(C)c1nnc(NC(=O)CCC(=O)NCc2ccc3c(c2)OCO3)s1	none | HEK293 cAMP cnt inactive
Nc1ccc2nc(-c3ccc(Cl)cc3)[nH]c2c1	Tau filament bind 7.9µM, Hsp90 Hop PPI inconclusive | Tau ThS bind inactive | aSyn ThS displ inconclusive | Abeta ThS bind inconclusive
O=C(c1csnn1)N1CCC2(CCCN(Cc3cc(C(F)(F)F)cc(C(F)(F)F)c3)C2)CC1	none (no result: TSHR ag)
CC(=O)N1CCC2(CCCN(c3ccccn3)C2)CC1	none
O=C(C1CCCN(S(=O)(=O)c2cccc3nonc23)C1)N1CCC(Cc2ccccc2)CC1 (stereo not drawn)	Tau filament bind 3.2µM | Tau ThS bind inconclusive | aSyn ThS displ inactive | Abeta ThS bind inactive
Cc1ccccc1Cn1ccc(NC(=O)c2cnn3c(C(F)(F)F)cc(-c4ccco4)nc23)n1	HEK293 cAMP cs inconclusive, Tau filament bind 2.5µM, TSHR ag inconclusive | Tau ThS bind inconclusive | aSyn ThS displ 2.6µM | Abeta ThS bind 6.7µM
Cc1cccn2c(=O)c3cc(C(=O)NCCN4CCOCC4)c(=N)n(CCc4ccccc4)c3nc12	Tau filament bind 0.5µM | Tau ThS bind inactive | aSyn ThS displ inconclusive | Abeta ThS bind inactive
COCCCn1c(=N)c(C(=O)NCC2CCCO2)cc2c(=O)n3cccc(C)c3nc21 (stereo not drawn)	none | Tau ThS bind inconclusive | aSyn ThS displ inconclusive | Abeta ThS bind inconclusive
COc1ccc2nc(N=Nc3ccc(N(C)C)cc3)sc2c1	none (no result: Pol III holo inh, HEK293 cAMP cs, Tau filament bind, Hsp90 Hop PPI, TSHR ag) | Tau ThS bind 0.1µM | aSyn ThS displ inactive | Abeta ThS bind 0.1µM
Cc1ccc2nc(NC(=O)C3CCN(S(=O)(=O)c4cccc5nsnc45)CC3)sc2c1	Tau filament bind 5µM | Tau ThS bind inactive | aSyn ThS displ inconclusive | Abeta ThS bind inactive
NC(=O)c1ccccc1N=Cc1ccccn1	none
Cc1nc2ccccc2c(=O)n1NC(=O)c1c(O)c2ccccc2n(C)c1=O	none
COc1cc(OC)c(/C=C2/C(=O)Nc3ccccc32)c(OC)c1	none | Tau ThS bind inactive | aSyn ThS displ inactive | Abeta ThS bind inactive
Nc1ccccc1NC(=O)c1ccccc1	Hsp90 Hop PPI inconclusive | Tau ThS bind inactive | aSyn ThS displ inactive | Abeta ThS bind inactive
CC(C)(C)c1ccc(CN2CCN([C@H](c3ccccc3)c3ccc(Cl)cc3)CC2)cc1	none
CCS(=O)(=O)N1CCN(C(C)CCc2ccccc2)CC1 (stereo not drawn)	none (no result: TSHR ag) | HEK293 cAMP cnt inactive
CCCCC(c1nnnn1CC1CCCO1)N1CCN(c2cccc(C)c2C)CC1 (stereo not drawn)	HEK293 cAMP cs inconclusive, TSHR ag inconclusive
COc1ccc(-n2nnnc2-c2cccc(OC)c2)cc1	HEK293 cAMP cs inconclusive, TSHR ag inconclusive
c1cc2c3c(cccc3c1)NC1(CCCCCC1)N2	Tau filament bind 2.5µM (no result: TSHR ag) | Tau ThS bind inconclusive | aSyn ThS displ 6.3µM | Abeta ThS bind 2.2µM
O=C1CC2(CCCC2)CC(=O)N1CCCCNC[C@H]1COc2ccccc2O1	Tau filament bind inconclusive
Cn1c(=O)c2cc(S(=O)(=O)Nc3ccc4c(c3)OCO4)ccc2n(C)c1=O	none
O=C1c2ccccc2-c2onc3ccc(NCCCn4ccnc4)c1c23	Tau filament bind 0.13µM, Hsp90 Hop PPI 25µM | Tau ThS bind 5.5µM | aSyn ThS displ 3.2µM | Abeta ThS bind 2.2µM
Cc1occc1-c1nnc(SCC(=O)NCc2ccco2)n1CC(C)C	TSHR ag 20µM | HEK293 cAMP cnt inactive
Cc1ccc2nc(-c3ccc(N=Nc4cc(S(=O)(=O)O)c5ccccc5c4O)cc3)sc2c1S(=O)(=O)O	none (no result: Pol III holo inh, HEK293 cAMP cs, Tau filament bind, Hsp90 Hop PPI, TSHR ag) | Tau ThS bind 2.1µM | aSyn ThS displ 9.5µM | Abeta ThS bind inconclusive
O=c1[nH]c2c(cc1CNCCN1CCOCC1)c(-c1cccc(F)c1)nn2-c1ccccc1	Tau filament bind inconclusive, Hsp90 Hop PPI inconclusive
COc1ccc(CNc2nc(SC)n[nH]2)cc1OC	Hsp90 Hop PPI inconclusive | HEK293 cAMP cnt inactive
COc1ncc2nc(CCc3ccccc3)c(=O)n(C)c2n1	HEK293 cAMP cs inconclusive, TSHR ag inconclusive
Cc1ccc2c(c1)NC(=O)C(CC(=O)NCCCN1CCCC1)O2 (stereo not drawn)	none
COc1ncc2nc(-c3ccc(F)cc3)c(=O)n(C[C@H]3CCCO3)c2n1	HEK293 cAMP cs inconclusive, TSHR ag inconclusive
COc1ccc2nc(/N=C\N(C)C)sc2c1	none
Cn1c(=O)[nH]c(=O)c2c1nc(N1CCCCCC1)n2CCCSc1nc2ccccc2o1	none | HEK293 cAMP cnt inactive
COC(=O)CCCCC(=O)C1C(=O)CC(C)(C)C(C(=O)OC)C1=O (stereo not drawn)	none
CC(=O)N1CCC2(CC1)CN(c1ccncc1)C2	none
O=C1Nc2ccccc2[C@]1(O)Cc1ccccn1	none
COc1ccc(/C=C(\C#N)C(N)=O)cc1OC	none
CCOc1ccccc1OCCCCCc1c(C)n[nH]c1C	none
CC1(C)CC(=O)C(C(=O)CCCCC(=O)C2C(=O)CC(C)(C)CC2=O)C(=O)C1	HEK293 cAMP cs inconclusive, TSHR ag inconclusive | Tau ThS bind inactive | aSyn ThS displ inactive | Abeta ThS bind inactive
Cc1ccc2nc(NC(=O)C3CCCN(S(=O)(=O)c4cccc5nsnc45)C3)sc2c1 (stereo not drawn)	Tau filament bind 7.9µM | Tau ThS bind inactive | aSyn ThS displ inconclusive | Abeta ThS bind inactive
Clc1ccc(/C=C\c2nc(Cl)c(-c3ccc(Cl)cc3)c(Cl)n2)cc1	none
Cc1cc(C)c2nc(N3CCCC(C(=O)NCCN4CCOCC4)C3)sc2c1 (stereo not drawn)	none | Tau ThS bind inactive | aSyn ThS displ inactive | Abeta ThS bind inactive
COC(=O)Cn1cnc2c(nnn2-c2cccc(Cl)c2)c1=O	none (no result: TSHR ag)
Nc1nc(-c2ccco2)c(-c2ccco2)s1	Pol III holo inh inconclusive, Tau filament bind inconclusive, Hsp90 Hop PPI inconclusive
C=CCOC(=O)C(C#N)c1nc2ccccc2nc1N1CCN(c2ccccc2OC)CC1 (stereo not drawn)	Tau filament bind 2.5µM, Hsp90 Hop PPI inconclusive | Tau ThS bind 4µM | aSyn ThS displ 1.4µM | Abeta ThS bind 1.1µM
CCN1CCN(c2nc3ccccc3nc2C(C#N)C(=O)OC2CCCCC2)CC1 (stereo not drawn)	Tau filament bind 0.79µM, TSHR ag inconclusive | Tau ThS bind 2.8µM | aSyn ThS displ 1.8µM | Abeta ThS bind 1.4µM
Cc1ccc(/C=N/c2sc3c(c2C#N)CCC3)s1	Tau filament bind 2.5µM | Tau ThS bind inactive | aSyn ThS displ inconclusive | Abeta ThS bind inactive
COCOc1ccc(Br)cc1C(=O)/C=C\c1ccc2c(c1)OCO2	none (no result: Pol III holo inh, Tau filament bind, Hsp90 Hop PPI)

Screens: PubChem BioAssay, National Center for Advancing Translational Sciences (NCATS)
